Key:
Assay in all cases: DAPPL (digital affinity profiling via proximity ligation, sequencing); 10 mM Tris-HCl pH 7.5, 50 mM NaCl, 1 mM DTT, 4% glycerol, room temperature, 30 min; GST-TFs on glutathione beads, 16-mer random dsDNA library, 0.1% formaldehyde crosslink after washing; high values mean tight binding
Settings in all cases: protein: recombinant; tags: N-terminal GST; dsDNA, one strand shown
FLI1 = target: T1, FLI1 (Homo sapiens, UniProt Q01543 1-452)
T1 sequence: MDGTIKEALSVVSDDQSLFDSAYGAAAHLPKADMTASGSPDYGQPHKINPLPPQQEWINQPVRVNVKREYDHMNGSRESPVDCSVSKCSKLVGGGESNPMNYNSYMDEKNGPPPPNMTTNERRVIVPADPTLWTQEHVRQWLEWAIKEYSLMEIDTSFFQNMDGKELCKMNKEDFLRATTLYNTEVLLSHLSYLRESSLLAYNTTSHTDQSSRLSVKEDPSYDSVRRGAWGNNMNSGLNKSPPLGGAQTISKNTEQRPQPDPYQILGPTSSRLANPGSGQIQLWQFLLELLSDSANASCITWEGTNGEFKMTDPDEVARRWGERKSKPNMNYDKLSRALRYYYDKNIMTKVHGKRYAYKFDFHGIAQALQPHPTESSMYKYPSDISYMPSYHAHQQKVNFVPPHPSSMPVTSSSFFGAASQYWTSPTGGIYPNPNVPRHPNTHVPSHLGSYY
How it was run: (§1)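 After expression in yeast as GST fusions, human transcription factors were bound to glutathione beads, DNA-barcoded and mixed with a tag-only sample. The pools were incubated with 200 nmole of a 16-mer random double-stranded DNA library in Tris/NaCl/DTT/glycerol buffer (30 min, room temperature), washed and crosslinked with 0.1% formaldehyde. Proximity ligation with BsaI/T4 ligase ran for 1 h at 37 °C, before PCR amplification and sequencing on an Illumina NextSeq500. Binding signal is a hexamer's read frequency for a factor divided by its frequency for the tag-only sample.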

ELK1 = target: T2, ELK1 (Homo sapiens, UniProt P19419 1-428)
T2 sequence: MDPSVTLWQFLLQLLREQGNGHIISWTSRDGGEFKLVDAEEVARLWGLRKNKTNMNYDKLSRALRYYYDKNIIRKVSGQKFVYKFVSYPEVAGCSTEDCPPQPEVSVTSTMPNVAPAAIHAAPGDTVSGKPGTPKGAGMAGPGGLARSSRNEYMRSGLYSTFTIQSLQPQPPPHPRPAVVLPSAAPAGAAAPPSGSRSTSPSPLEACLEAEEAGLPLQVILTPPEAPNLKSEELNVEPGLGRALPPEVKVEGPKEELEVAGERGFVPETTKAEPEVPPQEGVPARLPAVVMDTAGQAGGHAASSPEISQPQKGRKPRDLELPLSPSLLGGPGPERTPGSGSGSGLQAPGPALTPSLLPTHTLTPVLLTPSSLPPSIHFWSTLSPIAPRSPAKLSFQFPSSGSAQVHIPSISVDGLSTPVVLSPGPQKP
How it was run: as §1

GABPA = target: T3, GABPA (Homo sapiens, UniProt Q06546 1-454)
T3 sequence: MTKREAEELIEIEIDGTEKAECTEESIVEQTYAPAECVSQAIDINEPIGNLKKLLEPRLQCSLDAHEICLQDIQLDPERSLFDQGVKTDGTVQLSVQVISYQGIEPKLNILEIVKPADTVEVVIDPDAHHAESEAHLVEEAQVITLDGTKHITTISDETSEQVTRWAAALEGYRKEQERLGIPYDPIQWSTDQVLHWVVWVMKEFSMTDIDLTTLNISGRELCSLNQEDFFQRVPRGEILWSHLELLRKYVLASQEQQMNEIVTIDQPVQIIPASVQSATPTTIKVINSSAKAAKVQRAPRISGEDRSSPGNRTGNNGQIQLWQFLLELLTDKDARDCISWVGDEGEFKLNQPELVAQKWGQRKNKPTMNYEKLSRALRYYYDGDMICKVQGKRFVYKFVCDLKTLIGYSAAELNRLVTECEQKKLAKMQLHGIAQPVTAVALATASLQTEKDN
How it was run: as §1

ERG = target: T4, ERG (Homo sapiens, UniProt P11308 1-479)
T4 sequence: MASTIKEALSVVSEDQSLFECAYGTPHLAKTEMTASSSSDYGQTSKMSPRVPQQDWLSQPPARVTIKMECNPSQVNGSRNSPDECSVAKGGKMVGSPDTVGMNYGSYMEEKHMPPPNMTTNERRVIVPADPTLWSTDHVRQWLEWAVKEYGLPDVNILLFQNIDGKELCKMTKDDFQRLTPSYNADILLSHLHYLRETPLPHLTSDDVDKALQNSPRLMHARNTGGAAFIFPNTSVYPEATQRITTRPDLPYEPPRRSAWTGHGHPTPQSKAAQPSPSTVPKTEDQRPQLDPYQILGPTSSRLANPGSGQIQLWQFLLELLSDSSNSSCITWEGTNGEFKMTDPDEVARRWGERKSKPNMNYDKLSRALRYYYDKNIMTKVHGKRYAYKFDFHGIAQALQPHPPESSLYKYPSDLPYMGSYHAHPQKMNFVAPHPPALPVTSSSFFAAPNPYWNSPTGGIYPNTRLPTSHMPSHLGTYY
How it was run: as §1

ELF1 = ELF1 (Homo sapiens, UniProt P32519 1-619)
How it was run: as §1

SPI1 = SPI1 (Homo sapiens, UniProt P17947 1-270)
How it was run: as §1

SPIB = SPIB (Homo sapiens, UniProt Q01892 1-262)
How it was run: as §1

ELK3 = target: T5, ELK3 (Homo sapiens, UniProt P41970 1-407)
T5 sequence: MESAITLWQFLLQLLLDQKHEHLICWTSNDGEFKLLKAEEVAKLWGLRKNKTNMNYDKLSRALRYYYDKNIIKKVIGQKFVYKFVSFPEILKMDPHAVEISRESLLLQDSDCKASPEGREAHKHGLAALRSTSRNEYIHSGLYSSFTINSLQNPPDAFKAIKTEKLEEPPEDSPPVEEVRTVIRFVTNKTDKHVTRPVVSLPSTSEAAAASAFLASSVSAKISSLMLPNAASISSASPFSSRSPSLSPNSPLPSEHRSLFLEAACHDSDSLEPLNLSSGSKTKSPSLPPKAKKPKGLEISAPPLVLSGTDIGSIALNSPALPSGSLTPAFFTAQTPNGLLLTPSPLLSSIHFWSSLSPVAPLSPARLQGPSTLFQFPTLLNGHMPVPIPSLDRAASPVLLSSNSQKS
How it was run: as §1

FEV = target: T6, FEV (Homo sapiens, UniProt Q99581 1-238)
T6 sequence: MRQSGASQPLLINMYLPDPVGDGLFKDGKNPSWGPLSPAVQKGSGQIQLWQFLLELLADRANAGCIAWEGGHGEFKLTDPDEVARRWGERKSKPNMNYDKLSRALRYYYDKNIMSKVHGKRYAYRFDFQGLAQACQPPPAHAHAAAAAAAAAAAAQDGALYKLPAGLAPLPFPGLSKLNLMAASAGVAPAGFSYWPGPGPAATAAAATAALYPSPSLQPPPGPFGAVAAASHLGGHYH
How it was run: as §1

ETV5 = ETV5 (Homo sapiens, UniProt P41161 1-510)
How it was run: as §1

SPIC = target: T7, SPIC (Homo sapiens, UniProt Q8N5J4 1-248)
T7 sequence: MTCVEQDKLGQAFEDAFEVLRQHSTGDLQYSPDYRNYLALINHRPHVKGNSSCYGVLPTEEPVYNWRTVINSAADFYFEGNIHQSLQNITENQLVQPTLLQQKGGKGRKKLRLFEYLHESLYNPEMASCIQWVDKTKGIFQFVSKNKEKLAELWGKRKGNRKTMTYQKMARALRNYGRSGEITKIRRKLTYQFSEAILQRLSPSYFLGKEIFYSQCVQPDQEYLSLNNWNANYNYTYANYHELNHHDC
How it was run: as §1

ELF4 = ELF4 (Homo sapiens, UniProt Q99607 1-663)
How it was run: as §1

ELK4 = target: T8, ELK4 (Homo sapiens, UniProt P28324-2 1-405)
T8 sequence: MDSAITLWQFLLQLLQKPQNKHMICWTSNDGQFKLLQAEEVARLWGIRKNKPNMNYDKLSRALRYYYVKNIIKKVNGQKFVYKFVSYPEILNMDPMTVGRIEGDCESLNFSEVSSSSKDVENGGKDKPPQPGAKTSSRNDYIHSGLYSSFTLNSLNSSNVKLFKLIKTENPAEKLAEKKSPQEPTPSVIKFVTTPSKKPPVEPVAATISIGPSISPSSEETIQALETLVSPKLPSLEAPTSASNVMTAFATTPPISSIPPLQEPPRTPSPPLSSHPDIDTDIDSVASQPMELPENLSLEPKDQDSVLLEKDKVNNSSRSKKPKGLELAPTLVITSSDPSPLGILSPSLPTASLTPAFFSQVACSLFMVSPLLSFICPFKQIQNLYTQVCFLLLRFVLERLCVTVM
How it was run: as §1

ETV2 = target: T9, ETV2 (Homo sapiens, UniProt O00321 1-342)
T9 sequence: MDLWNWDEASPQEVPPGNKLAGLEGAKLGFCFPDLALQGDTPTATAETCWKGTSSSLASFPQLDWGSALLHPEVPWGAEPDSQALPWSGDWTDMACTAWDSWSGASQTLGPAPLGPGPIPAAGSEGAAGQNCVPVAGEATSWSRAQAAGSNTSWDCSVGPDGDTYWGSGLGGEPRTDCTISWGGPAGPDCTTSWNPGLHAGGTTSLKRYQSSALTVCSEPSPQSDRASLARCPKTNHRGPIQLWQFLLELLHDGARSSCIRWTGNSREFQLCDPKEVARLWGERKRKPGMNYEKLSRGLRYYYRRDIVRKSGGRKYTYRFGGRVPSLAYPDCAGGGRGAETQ
How it was run: as §1

ETV1 = ETV1 (Homo sapiens, UniProt P50549 1-477)
How it was run: as §1

EHF = target: T10, EHF (Homo sapiens, UniProt Q9NZC4 1-300)
T10 sequence: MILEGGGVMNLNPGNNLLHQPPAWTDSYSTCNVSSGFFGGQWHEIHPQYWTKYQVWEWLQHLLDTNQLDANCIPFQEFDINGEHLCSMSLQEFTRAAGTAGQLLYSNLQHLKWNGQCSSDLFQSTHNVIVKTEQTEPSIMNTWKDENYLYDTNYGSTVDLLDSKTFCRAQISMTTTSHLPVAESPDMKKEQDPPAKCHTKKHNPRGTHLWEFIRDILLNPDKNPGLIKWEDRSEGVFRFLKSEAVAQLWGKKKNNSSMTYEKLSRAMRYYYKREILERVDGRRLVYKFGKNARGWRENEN
How it was run: as §1

ELF3 = target: T11, ELF3 (Homo sapiens, UniProt P78545 1-371)
T11 sequence: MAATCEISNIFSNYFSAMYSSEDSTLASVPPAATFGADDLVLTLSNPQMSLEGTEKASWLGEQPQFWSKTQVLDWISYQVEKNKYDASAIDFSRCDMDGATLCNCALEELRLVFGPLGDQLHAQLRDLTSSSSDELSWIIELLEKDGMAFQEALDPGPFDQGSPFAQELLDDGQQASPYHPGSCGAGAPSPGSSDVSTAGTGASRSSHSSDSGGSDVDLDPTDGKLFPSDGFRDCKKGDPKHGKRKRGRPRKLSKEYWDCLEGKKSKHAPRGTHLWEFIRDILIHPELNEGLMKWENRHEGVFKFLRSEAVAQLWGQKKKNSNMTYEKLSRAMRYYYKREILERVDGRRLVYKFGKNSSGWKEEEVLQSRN
How it was run: as §1

ETV1, sequence (P50549 whole entry): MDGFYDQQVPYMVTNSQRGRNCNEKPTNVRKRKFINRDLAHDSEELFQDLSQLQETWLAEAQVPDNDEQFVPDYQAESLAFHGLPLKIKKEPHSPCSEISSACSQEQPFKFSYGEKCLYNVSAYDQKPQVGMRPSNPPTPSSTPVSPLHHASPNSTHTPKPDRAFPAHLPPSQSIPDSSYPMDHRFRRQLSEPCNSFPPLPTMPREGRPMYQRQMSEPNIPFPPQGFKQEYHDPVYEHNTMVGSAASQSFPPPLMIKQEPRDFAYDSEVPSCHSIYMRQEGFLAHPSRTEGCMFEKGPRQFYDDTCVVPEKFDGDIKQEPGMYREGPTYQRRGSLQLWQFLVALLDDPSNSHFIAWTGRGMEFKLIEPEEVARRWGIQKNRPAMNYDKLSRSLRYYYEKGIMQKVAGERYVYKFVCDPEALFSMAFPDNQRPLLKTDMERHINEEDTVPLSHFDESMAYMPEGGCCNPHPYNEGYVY
ELF4, sequence (Q99607 whole entry): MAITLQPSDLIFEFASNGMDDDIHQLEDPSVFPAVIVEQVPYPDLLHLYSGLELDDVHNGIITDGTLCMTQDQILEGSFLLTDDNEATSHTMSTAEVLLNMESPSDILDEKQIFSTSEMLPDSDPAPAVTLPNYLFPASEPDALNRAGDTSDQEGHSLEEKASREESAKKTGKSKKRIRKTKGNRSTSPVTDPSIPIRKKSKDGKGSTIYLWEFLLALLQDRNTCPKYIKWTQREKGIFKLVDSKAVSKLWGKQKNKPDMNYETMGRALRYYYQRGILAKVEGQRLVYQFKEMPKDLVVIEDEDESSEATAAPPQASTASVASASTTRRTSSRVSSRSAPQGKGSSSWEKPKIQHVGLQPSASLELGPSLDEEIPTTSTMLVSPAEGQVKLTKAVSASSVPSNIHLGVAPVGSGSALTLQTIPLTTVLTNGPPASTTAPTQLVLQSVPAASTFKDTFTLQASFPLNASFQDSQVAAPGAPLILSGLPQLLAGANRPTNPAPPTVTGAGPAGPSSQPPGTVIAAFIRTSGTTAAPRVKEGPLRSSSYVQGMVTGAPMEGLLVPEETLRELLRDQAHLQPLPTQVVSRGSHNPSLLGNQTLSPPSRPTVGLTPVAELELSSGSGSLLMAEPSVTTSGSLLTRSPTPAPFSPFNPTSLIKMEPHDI
ELF1, sequence (P32519 whole entry): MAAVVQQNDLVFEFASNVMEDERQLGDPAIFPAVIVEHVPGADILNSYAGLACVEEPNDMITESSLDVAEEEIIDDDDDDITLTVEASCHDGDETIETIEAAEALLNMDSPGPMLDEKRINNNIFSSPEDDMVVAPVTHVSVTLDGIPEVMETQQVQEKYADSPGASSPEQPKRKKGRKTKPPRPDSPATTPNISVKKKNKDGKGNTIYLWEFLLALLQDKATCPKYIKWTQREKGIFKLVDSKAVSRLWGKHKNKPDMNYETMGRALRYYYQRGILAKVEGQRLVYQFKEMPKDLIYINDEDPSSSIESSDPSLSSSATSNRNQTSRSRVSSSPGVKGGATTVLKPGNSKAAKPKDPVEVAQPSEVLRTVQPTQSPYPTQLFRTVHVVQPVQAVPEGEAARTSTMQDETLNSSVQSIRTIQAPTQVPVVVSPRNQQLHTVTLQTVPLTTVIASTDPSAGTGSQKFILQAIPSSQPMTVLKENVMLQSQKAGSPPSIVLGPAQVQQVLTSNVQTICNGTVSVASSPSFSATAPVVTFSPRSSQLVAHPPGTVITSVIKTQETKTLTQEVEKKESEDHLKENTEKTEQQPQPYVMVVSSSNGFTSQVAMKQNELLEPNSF
ETV5, sequence (P41161 whole entry): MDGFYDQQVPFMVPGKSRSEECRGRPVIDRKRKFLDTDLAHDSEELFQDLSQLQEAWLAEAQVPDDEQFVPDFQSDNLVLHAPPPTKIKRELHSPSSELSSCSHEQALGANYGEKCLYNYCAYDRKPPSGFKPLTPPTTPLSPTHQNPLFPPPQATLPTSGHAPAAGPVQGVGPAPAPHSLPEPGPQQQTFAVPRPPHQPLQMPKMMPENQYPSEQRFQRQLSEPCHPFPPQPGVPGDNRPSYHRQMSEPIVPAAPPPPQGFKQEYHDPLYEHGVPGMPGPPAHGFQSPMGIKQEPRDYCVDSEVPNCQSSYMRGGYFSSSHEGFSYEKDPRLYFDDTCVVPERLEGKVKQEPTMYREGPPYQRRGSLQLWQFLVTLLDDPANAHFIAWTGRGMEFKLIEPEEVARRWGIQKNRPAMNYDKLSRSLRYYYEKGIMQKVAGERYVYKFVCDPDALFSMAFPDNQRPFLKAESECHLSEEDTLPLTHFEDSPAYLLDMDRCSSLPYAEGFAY
SPIB, sequence (Q01892 whole entry): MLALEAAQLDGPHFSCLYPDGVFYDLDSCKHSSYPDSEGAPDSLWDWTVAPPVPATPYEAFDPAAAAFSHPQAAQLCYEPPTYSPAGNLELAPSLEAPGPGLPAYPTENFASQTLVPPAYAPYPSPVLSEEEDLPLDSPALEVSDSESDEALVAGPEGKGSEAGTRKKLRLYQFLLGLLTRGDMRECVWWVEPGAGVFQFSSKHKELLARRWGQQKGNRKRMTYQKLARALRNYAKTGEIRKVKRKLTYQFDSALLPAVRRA

Row | Sequence | binding signal (FLI1) | binding signal (ELK1) | binding signal (GABPA) | binding signal (ERG) | binding signal (ELF1) | binding signal (SPI1) | binding signal (SPIB) | binding signal (ELK3) | binding signal (FEV) | binding signal (ETV5) | binding signal (SPIC) | binding signal (ELF4) | binding signal (ELK4) | binding signal (ETV2) | binding signal (ETV1) | binding signal (EHF) | binding signal (ELF3)
1 | ACCCTG | 1.05 fold enrichment (6-mer frequency, TF over GST control) | 1.09 fold enrichment (6-mer frequency, TF over GST control) | 1.06 fold enrichment (6-mer frequency, TF over GST control) | 1.05 fold enrichment (6-mer frequency, TF over GST control) | 1.13 fold enrichment (6-mer frequency, TF over GST control) | 1.05 fold enrichment (6-mer frequency, TF over GST control) | 1.09 fold enrichment (6-mer frequency, TF over GST control) | 1.24 fold enrichment (6-mer frequency, TF over GST control) | 1.02 fold enrichment (6-mer frequency, TF over GST control) | 1.01 fold enrichment (6-mer frequency, TF over GST control) | 1.1 fold enrichment (6-mer frequency, TF over GST control) | 1.16 fold enrichment (6-mer frequency, TF over GST control) | 1.18 fold enrichment (6-mer frequency, TF over GST control) | 1.05 fold enrichment (6-mer frequency, TF over GST control) | 1.09 fold enrichment (6-mer frequency, TF over GST control) |  | 
2 | TGGTCC | 1.25 fold enrichment (6-mer frequency, TF over GST control) | 1.23 fold enrichment (6-mer frequency, TF over GST control) | 1.18 fold enrichment (6-mer frequency, TF over GST control) | 1.26 fold enrichment (6-mer frequency, TF over GST control) | 1.35 fold enrichment (6-mer frequency, TF over GST control) | 1.18 fold enrichment (6-mer frequency, TF over GST control) | 1.32 fold enrichment (6-mer frequency, TF over GST control) | 1.15 fold enrichment (6-mer frequency, TF over GST control) | 1.12 fold enrichment (6-mer frequency, TF over GST control) | 1.23 fold enrichment (6-mer frequency, TF over GST control) | 1.32 fold enrichment (6-mer frequency, TF over GST control) | 1.22 fold enrichment (6-mer frequency, TF over GST control) | 1.29 fold enrichment (6-mer frequency, TF over GST control) | 1.23 fold enrichment (6-mer frequency, TF over GST control) | 1.2 fold enrichment (6-mer frequency, TF over GST control) | 1.26 fold enrichment (6-mer frequency, TF over GST control) | 
3 | GATATG | 1.15 fold enrichment (6-mer frequency, TF over GST control) | 1.06 fold enrichment (6-mer frequency, TF over GST control) | 1.07 fold enrichment (6-mer frequency, TF over GST control) | 1.11 fold enrichment (6-mer frequency, TF over GST control) | 1.03 fold enrichment (6-mer frequency, TF over GST control) | 1.06 fold enrichment (6-mer frequency, TF over GST control) |  | 1.04 fold enrichment (6-mer frequency, TF over GST control) | 1.08 fold enrichment (6-mer frequency, TF over GST control) | 1.1 fold enrichment (6-mer frequency, TF over GST control) | 1.23 fold enrichment (6-mer frequency, TF over GST control) | 1.11 fold enrichment (6-mer frequency, TF over GST control) | 1.07 fold enrichment (6-mer frequency, TF over GST control) |  | 1.03 fold enrichment (6-mer frequency, TF over GST control) | 1.12 fold enrichment (6-mer frequency, TF over GST control) | 1.08 fold enrichment (6-mer frequency, TF over GST control)

Source: PMC7862700, “An all-to-all approach to the identification of sequence-specific readers for epigenetic DNA modifications on cytosine”
